Test results published in PubChem BioAssay (NCI).
The panel holds about 83,000 compounds, 20% with a hit somewhere; the sample as a whole holds those more often.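 Single-dose data. Exposure time 48 hours. Values below 10 considered active.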 Values without a mark were called inactive. The source made the active and inactive calls.

Test system: HCT-15 colon
Experiment: NCI-60 one-dose screen, 48 h (100 = growth as untreated, 0 = no growth, -100 = all killed)
Conditions: 10 µM unless noted

SMILES | growth
CN(CCn1sc(=O)n(Cc2ccccc2)c1=O)Cc1ccc2c(Cl)cc(Cl)c(O)c2n1 | 16.3%
CCN(CC)CCOc1ccc(C(=C(C)c2ccc(Cl)cc2)c2ccc(OCCN(CC)CC)cc2)cc1 | -76.9% (active)
CC(=O)OC[C@]12CCC(C)(C)C[C@H]1[C@@]1(O)[C@H](O)C[C@@H]3[C@@]4(C)CCCNC(C)(C)[C@@H]4CC[C@@]3(C)[C@]1(C)CC2 | 111%
Cc1ccc(CNc2ccc(Cl)cc2NCc2ccc(C)c(O)c2)cc1O | 7.28% (active)
COc1ccc(C(=O)C2C(c3ccc(OC)cc3)CN(C)C23C(=O)Nc2ccccc23)cc1 (stereo not drawn) | 86.9%
O=C(O)CCCN1C(=O)/C(=C/C(Cl)=C/c2ccccc2)SC1=S | -54.3% (active)
O=C1/C(=C/c2ccc(Cl)cc2)COc2ccc(O)c(O)c21 | -1.01% (active)
COc1cc(CNC(=O)/C=C/C=C/c2ccc3c(c2)OCO3)ccc1OCc1cn(-c2ccc(C)c(C)c2)nn1 | 81.3%

Test system: HT29 colon
Experiment: as above
Conditions: 10 µM unless noted

SMILES | growth
CS(=O)(=O)Nc1cc(-c2ccc3ncnc(Nc4ccc5c(cnn5Cc5ccccn5)c4)c3c2)cnc1Cl | 80.7%
CO[C@H]1/C=C(/C)CCC[C@H](C)[C@H](O)[C@@H](C)C(=O)C(C)(C)[C@@H](O)CC(=O)O[C@@H]1/C(C)=C/c1csc(C)n1 | -4.27% (active)
COc1ccc2nc3ccc(OC)cc3c(SCCCN)c2c1 | 37.4%
CCCCCCCCCCCCCCCC(N)c1ccccc1 (stereo not drawn) | -65.3% (active)
CC1=C(Nc2ccc(N3CCN(C)CC3)cc2)C(=O)c2cncnc2C1=O | 112%
CN(C)c1ccc(/C=C/C(=O)c2ccc(-n3cc(CN4CCN(c5cc6c(cc5F)c(=O)c(C(=O)O)cn6C5CC5)CC4)nn3)cc2)cc1 | 28%
CCN(CC)c1nc(SCc2ccccc2Cl)ncc1C | 107%
CCN1CCN(Cc2cn(CC(=O)Nc3ccc4c(ccn4Cc4ccccc4)c3)nn2)CC1 | 102%
O=C(O)[C@@H]1c2ccccc2-c2ccccc2[C@H]1C(=O)O | 102%
O=C1CC(N2C(=O)/C(=C/C(Cl)=C\c3ccc([N+](=O)[O-])cc3)SC2=S)C(=O)N1c1ccc(Cl)cc1 (stereo not drawn) | 4.25% (active)
CCc1ccc(Oc2cn[nH]c2-c2ccc(OCCc3ccc(F)cc3)cc2O)cc1 | 42.4%
CC1(C)CCC(S(=O)(=O)c2ccc3c(c2)/C(=N\O)c2cc(S(=O)(=O)N4CCC(O)(c5cccc(C(F)(F)F)c5)CC4)ccc2-3)CC1 | -80.1% (active)
Cc1cc(Cl)ccc1Nc1nc(C(F)(F)F)ccc1C(=O)N/N=C/c1ccc([N+](=O)[O-])cc1 | -26.6% (active)
CCOC(=O)c1[nH]c(=O)c2c(C)nc(-c3ccccc3)cc2c1O | 113%
Oc1ccc(CN2CCC(N3CCCCC3)CC2)c2cccnc12 | 105%
COc1cccc([C@H]2c3[nH]c4ccccc4c3C[C@H]3C(=O)N(CCCCCCC(=O)NO)CC(=O)N23)c1 | 56.7%
C=CC(=O)NCc1ccc(Nc2nccc(-c3ccc(N4CCCC4)c(C#N)c3)n2)cc1 | 7.08% (active)
CC1=C(C(=O)OC(C)C)C(c2ccc3c(c2)OCO3)NC(=S)N1 (stereo not drawn) | 103%
CCOC(=O)Cn1c(O)c(N=Nc2ccc(S(N)(=O)=O)cc2)c2cc(Br)ccc21 | 63.7%
O=C(Cn1c2c(c3ccccc31)CCCC2)Nc1ccc(-c2nc3ccccc3s2)cc1 | 107%

SMILES | growth
COC(C(=O)[C@@H](O)[C@@H](C)O)[C@@H]1Cc2cc3cc(O[C@H]4C[C@@H](O[C@H]5C[C@@H](O)[C@H](O)C(C)O5)[C@H](O)C(C)O4)c(C)c(O)c3c(O)c2C(=O)[C@H]1O[C@H]1C[C@@H](O[C@H]2C[C@@H](O[C@H]3C[C@@H](O)[C@H](OC)C(C)O3)[C@@H](O)C(C)O2)[C@H](O)C(C)O1 (stereo partly drawn) | -13.6% (active)
CCCCCCCCn1ccc2cc(NC(=O)CN3CCN(c4nc(C)cc(Cl)n4)CC3)ccc21 | 65.3%
COc1ccc(/C=N/NC(=O)CCN2c3ccccc3Sc3ccccc32)cc1 | 57%
CNC(=O)c1cc(Oc2ccc3c(c2)sc2nc(-c4cc(OC)c(OC)c(OC)c4)cn23)ccn1 | 65.3%
CCCCCCNC(=O)Oc1ccc(/C(=C(/C)Cc2ccc(OC)cc2)c2ccc(OCCCN(C)C)cc2)cc1 | -55.9% (active)
Cn1ccnc1C(=O)C(=O)Nc1ccc(CC(=O)Nc2ccccc2)cc1 | 107%
C=CCc1c(O)c(C(=O)/C=C/c2ccc(Cl)cc2)c(OC)c2ccoc12 | 36.6%
C=C(CNCCc1ccc(O)cc1)[C@@H]1CC[C@]2(CO)CC[C@]3(C)[C@H](CC[C@@H]4[C@@]5(C)CCC(NCCO)C(C)(C)[C@@H]5CC[C@]43C)[C@@H]12 (stereo partly drawn) | -44.1% (active)
CCOC(=O)CNP(=O)(OC[C@@H](Cc1ccccc1)NC(=O)c1cc2ccccc2s1)Oc1ccccc1 (stereo partly drawn) | 57.2%
COc1ccc(OC)c(C(=O)/C=C/c2cc3c(c(OC)c2OC)OCO3)c1 | 60.3%
C=C(C)[C@@H]1CC[C@]2(C)[C@H](CC=C3[C@@H]4[C@H](C)[C@@H](C)CC[C@]4(CO)CC[C@]32C)[C@@]1(C)CCCN | -44.5% (active)
O=C1/C(=C/c2ccc(F)cc2)COc2ccc(O)cc21 | 48.7%
CN(CCn1sc(=O)n(Cc2ccccc2)c1=O)Cc1ccc2c(Cl)cc(Cl)c(O)c2n1 | 39.9%
CCN(CC)CCOc1ccc(C(=C(C)c2ccc(Cl)cc2)c2ccc(OCCN(CC)CC)cc2)cc1 | -74.8% (active)
CC(=O)OC[C@]12CCC(C)(C)C[C@H]1[C@@]1(O)[C@H](O)C[C@@H]3[C@@]4(C)CCCNC(C)(C)[C@@H]4CC[C@@]3(C)[C@]1(C)CC2 | 109%
Cc1ccc(CNc2ccc(Cl)cc2NCc2ccc(C)c(O)c2)cc1O | 49.1%
COc1ccc(C(=O)C2C(c3ccc(OC)cc3)CN(C)C23C(=O)Nc2ccccc23)cc1 (stereo not drawn) | 84.3%
O=C(O)CCCN1C(=O)/C(=C/C(Cl)=C/c2ccccc2)SC1=S | 7.49% (active)
O=C1/C(=C/c2ccc(Cl)cc2)COc2ccc(O)c(O)c21 | 15.5%
COc1cc(CNC(=O)/C=C/C=C/c2ccc3c(c2)OCO3)ccc1OCc1cn(-c2ccc(C)c(C)c2)nn1 | 91.6%
